# According to PubChem BioAssay (EPA / NIEHS):
# Inconclusive results are not listed. Activity calls are given as the source filed them. Rule for the calls: active = hit-call score of the fitted dose curve at least 0.9, where 1 is the maximum; inconclusive = response in the unintended direction; inactive = score below 0.9.
# Read-out: sulfotransferase (SULT2A), SULT2A1 (gene 6822)
# Experiment: CLD_SULT2A_48hr: CellzDirect (CLD) Gene Expression Assay for sulfotransferase (SULT2A) at 48 hours (AID 2283710);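 note: hits raise SULT2A1 transcript above the 0.2% DMSO vehicle baseline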
# Experimental: CLD_48hr is a cell-based, multiplexed-readout assay that uses hepatocyte, a human liver primary cell, with measurements taken at 48 hours after chemical dosing in a 96-well plate.CLD_SULT2A_48hr is one of 16 assay component(s) measured or calculated from the CLD_48hr assay. It is designed to make measurements of mRNA induction, a form of inducible reporter, as detected with chemiluminescence signals by Quantitative Nuclease Protection Assay (qNPA) technology.Data from the assay component CLD_SULT2A_48hr was analyzed at the endpoint, CLD_SULT2A_48hr, in the positive analysis fitting direction relative to DMSO as the negative control and baseline of activity. Using a type of inducible reporter, gain-of-signal activity can be used to understand changes in the reporter gene as they relate to the gene SULT2A1. Furthermore, this assay endpoint can be referred to as a primary readout. To generalize the intended target to other relatable targets, this assay endpoint is annotated to the transferase intended target family, where subfamily is sulfotransferase.
# Human hepatocyte cultures were treated daily for two consecutive days with fresh dosing solutions containing appropriate concentrations of the 320 ToxCast chemicals (chemical identities were blinded to CellzDirect and other ToxCast collaborators), vehicle control (0.2% DMSO), and positive control inducers as summarized in Table 1. Due to the large number of treatment groups and chemicals examined, the ToxCast chemicals were divided into two groups (spanning two independent cultures of hepatocytes from separate donor preparations (Hu778: ToxCast plates 1 and 2; Hu776: ToxCast plates 3 and 4). Each preparation of human hepatocyte cultures was treated with respective vehicle control, medium only control, set of six positive controls/reference chemicals for the five hepatic receptor pathways, and a subset of eight of the ToxCast chemicals (indoxacarb, pyrithiobac-sodium, norflurazon, cyhalofop-butyl, methomyl, thiram, acetochlor, and propiconazole). These replicate data, coupled with internal replicates designed within the blinded ToxCast chemical library, provided additional data to evaluate interindividual differences between hepatocyte preparations and their potential impact on chemical profiles.Cell morphology and integrity were evaluated using phase-contrast microscopy as an indicator of hepatocyte cell health (Tyson & Green, 1987). Cultures for each treatment group (i.e., media, vehicle [0.2% DMSO], positive control inducers [multiple concentrations], and the ToxCast chemicals [multiple concentrations]) were observed and cell morphology was assessed relative to vehicle control cultures at each harvest time point (0, 6, 24, or 48 h). […] Images were evaluated at the conclusion of the study to assess changes in cell integrity and account for the effects of chemical exposure on uncharacteristic changes in concentration-dependent gene expression profiles. The results from these determinations of apparent cytotoxicity were annotated (yes/no) alongside the corresponding qNPA data for reference.At the conclusion of each treatment period, hepatocyte cultures (96-well) were washed with 1 volume of HBSS, lysed by addition of 25 ul ArrayPlate lysis buffer (HTG, Tucson, AZ), and 70 ul/well of Denaturation Oil, denatured by incubation at 95C for 10 min, and frozen at approximately -70C until analysis by nuclease protection assay (qNPA) (Roberts et al., 2007). For qNPA analysis, cell lysates were thawed at 50C for approximately 30 min, qNPA probes were added, and samples were incubated at 95C for 10 min to begin the detection process by denaturing the target RNA, dissociating the duplexes and secondary structure hybridization. At the conclusion of the hybridization period, S1 nuclease reagent was added to each sample to digest all nonprotected nucleotides at 50C for 60-90 min. […]
SMILES,outcome,AC50
CC(C)(C)c1ccc(CSc2cnn(C(C)(C)C)c(=O)c2Cl)cc1,inactive,–
O=C(O)c1nc(Cl)ccc1Cl,inactive,–
N#Cc1nn(-c2c(Cl)cc(C(F)(F)F)cc2Cl)c(N)c1S(=O)C(F)(F)F (stereo not given),inactive,–
CCOC(=O)CC(SP(=S)(OC)OC)C(=O)OCC (stereo not given),inactive,–
CON(C)C(=O)Nc1ccc(Cl)c(Cl)c1,inactive,–
C=CCC1=C(C)[C@@H](OC(=O)[C@@H]2[C@@H](C=C(C)C)C2(C)C)CC1=O,inactive,–
COc1cnc(OC)n2nc(NS(=O)(=O)c3c(OCC(F)F)cccc3C(F)(F)F)nc12,inactive,–
Cc1c(F)c(F)c(COC(=O)C2C(/C=C(\Cl)C(F)(F)F)C2(C)C)c(F)c1F (stereo not given),inactive,–
Fc1ccc(Oc2ccnc3cc(Cl)cc(Cl)c23)cc1,inactive,–
CCCCC(CC)COC(=O)c1ccccc1C(=O)OCC(CC)CCCC (stereo not given),inactive,–
CCOc1cc(Oc2ccc(C(F)(F)F)cc2Cl)ccc1[N+](=O)[O-],inactive,–
COC(=O)C(C)Oc1ccc(Oc2ccc(Cl)cc2Cl)cc1 (stereo not given),inactive,–
CCCC1COC(Cn2cncn2)(c2ccc(Cl)cc2Cl)O1 (stereo not given),inactive,–
COc1nc(NC(C)C)nc(NC(C)C)n1,inactive,–
CCON=C(CC)C1=C(O)CC(c2c(C)cc(C)cc2C)CC1=O (stereo not given),inactive,–
CCCCOC(=O)c1ccccc1C(=O)OCCCC,inactive,–
N#CC(CCc1ccc(Cl)cc1)(Cn1cncn1)c1ccccc1 (stereo not given),–,20 µM (active)
CCCN(CCC)c1c([N+](=O)[O-])cc(S(N)(=O)=O)cc1[N+](=O)[O-],–,6.29 µM (active)
C=CC1(C)OC(=O)N(c2cc(Cl)cc(Cl)c2)C1=O (stereo not given),inactive,–
Oc1ccccc1-c1ccccc1,inactive,–

SMILES,outcome,AC50
CCNc1nc(Cl)nc(NCC)n1,inactive,–
CS/C(C)=N/OC(=O)N(C)SN(C)C(=O)O/N=C(\C)SC,inactive,–
COc1ccc(C(c2ccc(OC)cc2)C(Cl)(Cl)Cl)cc1,inactive,–
COC(=O)c1ccccc1C(=O)OC,inactive,–
CC(Oc1ccc(Cl)cc1Cl)C(=O)O (stereo not given),inactive,–
COC(=O)C=C(C)OP(=O)(OC)OC,inactive,–
COP(N)(=O)SC (stereo not given),inactive,–
COC(=O)N(OC)c1ccccc1COc1ccn(-c2ccc(Cl)cc2)n1,–,9.28 µM (active)
CCc1nn(C)c(C(=O)NCc2ccc(C(C)(C)C)cc2)c1Cl,–,20 µM (active)
CCOP(=S)(OCC)SCn1c(=O)oc2cc(Cl)ccc21,inactive,–
CCNc1nc(Cl)nc(NC(C)C)n1,inactive,–
CC(C)C1(C)N=C(c2nc3ccccc3cc2C(=O)O)NC1=O (stereo not given),inactive,–
CC(C)Oc1cc(-n2nc(C(C)(C)C)oc2=O)c(Cl)cc1Cl,–,2.92 µM (active)
COc1nc(C)nc(NC(=O)NS(=O)(=O)c2ccccc2CCC(F)(F)F)n1,inactive,–
CC1COC(Cn2cncn2)(c2ccc(Oc3ccc(Cl)cc3)cc2Cl)O1 (stereo not given),inactive,–
N#Cc1cc(Br)c(O)c(Br)c1,inactive,–
C=CCC1=C(C)C(OC(=O)C2C(C=C(C)C)C2(C)C)CC1=O (stereo not given),inactive,–
CCOC(=O)C(Cl)Cc1cc(-n2nc(C)n(C(F)F)c2=O)c(F)cc1Cl (stereo not given),inactive,–
C#CCOS(=O)OC1CCCCC1Oc1ccc(C(C)(C)C)cc1 (stereo not given),inactive,–
O=C(Nc1ccccc1)Nc1ccnc(Cl)c1,inactive,–
